The full list was thinned out, with hits kept by preference.
ROC1-CUL1 inh – human ROC1-CUL1 E3 ligase inhibition | in vitro K48 di-Ub FRET, acceptor:donor ratio, 45 min | inhibition, % at 10 µM | 140,000 tested, 0.6% active; in the data active means inhibition above about 25%
Active calls of the source: *.

`Cc1oc(-c2cc3c(cc2Cl)OCO3)nc1CN1CCCCC1c1cccnc1` (centres undefined) gave ROC1-CUL1 inh 3.
For CC1C(=NC(=O)CSc2nnc(-c3ccccc3)n2-c2ccccc2)C(=O)N(c2ccccc2)N1C (centres undefined) the results were ROC1-CUL1 inh -3.
COc1cccc(Cn2nnc3c2C(=O)c2ccccc2C3=O)c1 was read as ROC1-CUL1 inh -1.
Screening O=C1NC(=Nc2ccc(C(=O)O)cc2)S/C1=C/c1ccccc1OCc1ccccc1 returned ROC1-CUL1 inh 94*.
`CCN(CC)c1ccc(/C=C2\C(=O)NC(=O)N(c3ccc(Br)c(C)c3)C2=O)cc1` gave ROC1-CUL1 inh -40.
For CC(C)C(=O)Nc1nc2ccccc2s1 the results were ROC1-CUL1 inh 1.
Screening CC(=O)NC(=S)Nc1ccc(C(N)=O)cc1 returned ROC1-CUL1 inh -10.
O=C(/C=C/c1ccco1)Nc1ccc2oc(-c3cccnc3)nc2c1 was read as ROC1-CUL1 inh 54*.
Screening Cn1c(Sc2ccccc2C(=O)O)cc(=O)n(C)c1=O returned ROC1-CUL1 inh 6.
`COc1cc(C2c3c(nc(SCc4ccccc4Cl)[nH]c3=O)N=C3CCCC(=O)C32)ccc1O` (centres undefined) gave ROC1-CUL1 inh 1.
`COC(=O)c1cc2c(-c3ccccc3)cc3ccccn3c-2c1C(=O)OC` gave ROC1-CUL1 inh 5.
`COc1cc(/C=C2\C(=O)N(c3cccc(F)c3)N=C2C)ccc1O` gave ROC1-CUL1 inh 0.
`Cc1ccccc1NC(=O)C1C2c3ccccc3OC1(C)N=c1s/c(=C/c3cnn(C)c3C)c(=O)n12` (centres undefined) gave ROC1-CUL1 inh -4.
`C=CCN1C(=O)/C(=C/c2ccc(-c3cccc(C(F)(F)F)c3)o2)C(=O)NC1=S` gave ROC1-CUL1 inh 103*.
Cc1ccc(Sc2cc(NS(=O)(=O)c3ccccc3)c3ccccc3c2O)cc1 was read as ROC1-CUL1 inh 70*.
O=C(CCc1ccccc1)N/N=C/c1cccc(Cl)c1Cl was read as ROC1-CUL1 inh 0.
CCOC(=O)CSc1nnc(-c2sc3nnc(-c4ccccc4)c(-c4ccccc4)c3c2N)o1 was read as ROC1-CUL1 inh 6.
Screening O=C(Nc1ccc2scnc2c1)c1ccc(C2CCCN2)s1 (centres undefined) returned ROC1-CUL1 inh 99*.
For O=C1NN(c2cccc(Cl)c2)C(=O)/C1=C\c1ccc(F)cc1 the results were ROC1-CUL1 inh 83*.
Screening COC(=O)c1cccc(-c2ccc(/C=C3/C(=O)NN(c4ccc(Br)cc4)C3=O)o2)c1 returned ROC1-CUL1 inh -4.
For O[C@@H]1CN(Cc2cccc3cccnc23)CC[C@H]1N1CCCCCC1 the results were ROC1-CUL1 inh 1.
O=C1NC(=S)N(c2ccccc2)C(=O)/C1=C/c1cc([N+](=O)[O-])c(O)cc1O was read as ROC1-CUL1 inh 94*.
CC(=O)N1c2ccccc2N(C)C2OC(C)=C(C(=O)OC3CCCCC3)C21 (centres undefined) was read as ROC1-CUL1 inh 3.
For CN(C)/C=C1/N=C2C=C(c3ccccc3)c3cc(Cl)ccc3N2C1=O the results were ROC1-CUL1 inh 0.
For C=CCN1C(=O)N=C(Cc2ccc(-c3cccc(Br)c3)o2)C1=O the results were ROC1-CUL1 inh -1.
`CCC(C)c1ccc(OCCOc2ccc(C=C3C(=O)N(C)C(=O)N(C)C3=O)cc2OC)cc1` (centres undefined) gave ROC1-CUL1 inh -10.
Screening Cn1nc([N+](=O)[O-])nc1NCCNc1nc([N+](=O)[O-])nn1C returned ROC1-CUL1 inh 2.
N#CC1C(=N)Oc2cc3c(cc2C1c1ccccc1OCc1ccccc1Cl)OCO3 (centres undefined) was read as ROC1-CUL1 inh -5.
OC(C#CC12CC3CC(CC(C3)C1)C2)c1ccccn1 (centres undefined) was read as ROC1-CUL1 inh 12.
For COc1ccc(N2C(=O)/C(=C/c3cc(C)n(-c4ccc(NC(C)=O)cc4)c3C)C(=O)NC2=S)cc1 the results were ROC1-CUL1 inh 7.
Screening O=C(CN1CCc2ccccc21)NC1CCCCCC1 returned ROC1-CUL1 inh -5.
For Cc1cc(C)cc(N2C(=O)NC(=O)/C(=C/c3ccc(-c4cccc(C(=O)O)c4)o3)C2=O)c1 the results were ROC1-CUL1 inh 85*.
For Cn1c(=O)c2c(ncn2CCN)n(C)c1=O the results were ROC1-CUL1 inh 2.
Cc1ccc2c(CC(=O)NCC(F)(F)F)coc2c1C was read as ROC1-CUL1 inh -6.
CCCCCCOc1cc(/C=C/C(=O)O)c(OCCCCCC)cc1/C=C/C(=O)O was read as ROC1-CUL1 inh 89*.
CCCCCCN1C(=O)C2=C(c3cc(O)cc(O)c3)N(CCCCCC)C(=O)C2=C1c1cc(O)cc(O)c1 was read as ROC1-CUL1 inh 46*.
Cc1cccc(NC(=O)c2ccc(CN3CCCCC3)cc2)c1C was read as ROC1-CUL1 inh 0.
Cc1ccc(-n2c(CCn3cc(C)cn3)n[nH]c2=S)cc1 was read as ROC1-CUL1 inh -1.
For CCC1=CC(C)(CC)Nc2ccc(C(c3ccccc3)(c3ccccc3)c3ccccc3)cc21 (centres undefined) the results were ROC1-CUL1 inh -7.
Screening C=C(C)C1CC=C(C)/C(=N/NC(=O)c2cc(C)[nH]n2)C1 (centres undefined) returned ROC1-CUL1 inh 2.
For O=C1S/C(=C\c2ccc(Cl)cc2)C(=O)N1Cc1ccccc1 the results were ROC1-CUL1 inh 3.
For COc1ccc(OC)c(C2C(C(=O)Nc3ccc(C)cc3C)C(C)=Nc3c(C(=O)Nc4ccc(F)cc4)cnn32)c1 (centres undefined) the results were ROC1-CUL1 inh -1.
`O=C1/C(=C\c2cn(Cc3ccc(F)cc3)c3ccccc23)SC(=Nc2ccccc2)N1CCc1ccccc1` gave ROC1-CUL1 inh -1.
`O=C1C2C(c3ccc(Br)cc3)OC3(C(=O)c4ccccc4C3=O)C2C(=O)N1c1cccc([N+](=O)[O-])c1` (centres undefined) gave ROC1-CUL1 inh 59*.
Screening Brc1ccc(C#Cc2ccccc2)cc1 returned ROC1-CUL1 inh -3.
`CC(C)(N)c1cn(CC2CCCN(C(=O)NCCc3ccc(F)cc3)C2)nn1` (centres undefined) gave ROC1-CUL1 inh -2.
C#CCSc1nc2c(c(=O)n1Cc1ccccc1)C1(CCCCC1)Cc1ccccc1-2 was read as ROC1-CUL1 inh -7.
COc1ccc(/C=C2/C(=N)N3N=C(C(F)(F)F)SC3=NC2=O)c(OC)c1OC was read as ROC1-CUL1 inh 6.
Screening O=C(/C=C/N1CCN(c2cccc(Cl)c2)CC1)c1ccc(Cl)cc1 returned ROC1-CUL1 inh -5.
O=C(C[n+]1ccc(-c2ccccc2)cc1)c1ccccc1 was read as ROC1-CUL1 inh -1.
Screening CCn1cc(C(=O)NCc2cccnc2N2CCN(C)CC2)cn1 returned ROC1-CUL1 inh 7.
Screening O=c1c2ccccc2nc(CN2CCN(c3ccccc3F)CC2)n1-c1ccc(F)cc1 returned ROC1-CUL1 inh -8.
Screening COc1ccc(-n2c(/C=C3\C(=O)Nc4ccc(Br)cc43)nc3ccccc3c2=O)cc1 returned ROC1-CUL1 inh 7.
For COC(=O)[C@H]1O[C@H](c2ccccc2)O[C@H]1c1ccccc1 the results were ROC1-CUL1 inh 2.
O=C1C(=O)N(c2nnc(SCc3ccc(Cl)cc3)s2)C(c2cccs2)C1C(=O)c1cc2ccccc2o1 (centres undefined) was read as ROC1-CUL1 inh 45*.
CCc1nc(SCC2=Nc3ccc(F)cc3C(=O)C2)n[nH]1 was read as ROC1-CUL1 inh -11.
